From PubChem BioAssay AID901 (National Center for Advancing Translational Sciences (NCATS), 2007)
In all, about 120,000 compounds went through this assay and fewer than 10 were called active. Roughly 4% stayed inconclusive and do not appear here. The call rests on the fitted dose curve; in most records, active means well fitted curve in the direction sought with a large enough effect in the signal ratio (not every such curve was filed as active); inconclusive means small, poorly fitted or top-dose-only effect, or a change in a side signal; inactive means no such curve, though single readings can be large or run the other way; the % refers to the signal ratio. A selection follows.

The compounds below were run against Inositol monophosphatase 1 (Rattus norvegicus) (UniProt P97697) (assay: qHTS Assay for Identifying the Cell-Membrane Permeable IMPase Inhibitors). Details: CHO-M1 cells, HTRF TR-FRET ratio; series mostly up to 46.1 µM; inhibition (IP1 accumulation): at the top concentration.
Text: NCGC IMPase Assay Overview
Lithium has been widely used for the treatment of bipolar disorder. But lithium has a narrow therapeutic index and it can cause side effects such as thirst, weight gain, tremor, polyuria and memory problems. Although the mechanism for lithium action in treatment of bipolar disorder is still not fully understood, inhibition of inositol monophosphatase (IMPase) and the subsequent depletion of the inositol pool in living cells have been implicated as the primary therapeutic benefit of lithium therapy. Therefore, a selective IMPase inhibitor with reduced side effects might be a good drug candidate to replace lithium for the treatment of bipolar disorder. Several IMPase inhibitors have been discovered previously. However, they are not suitable for therapeutic use because of their poor cell membrane penetrability or oral bioavailability; the development of new cell-permeable IMPase inhibitors is needed.
IMPase catalyzes the hydrolysis of inositol-1-phosphate (IP1) to release free inositol. Binding of an agonist to a Gq coupled GPCR results in the activation of PLC, which hydrolyzes the PIP2 to form inositol-1,4,5-trisphosphate (IP3) and diacyl glycerol (DAG). While DAG activates protein kinase C (PKC), IP3 triggers the elevation of intracellular free Ca2+. The IP3 is very rapidly inactivated by hydrolysis to IP2, IP1 and then inositol by a series of enzymes including IMPase. Free inositols are used for synthesis of PI and thus start another inositol cycle.
To identify new cell-permeable IMPase inhibitors, we developed a cell-based IMPase assay in which the cytosolic IP1 is measured by a time-resolved fluorescence resonance energy transfer (TR-FRET) assay. In this assay, an IP1 specific antibody is used to detect the labeled IP1 tracer. When the cell lysate contains the elevated IP1 due to the inhibition of IMPase, the TR-FRET between the labeled antibody and IP1 tracer is disrupted resulting in a reduction in the total signal. Since the TR-FRET is used, this cell-based assay is a homogenous assay without cell wash and medium change that is suitable for assay miniaturization and HTS.
NCGC IMPase Assay Protocol Summary
A Chinese hamster ovary (CHO) cell line stably expressing the M1 receptor (CHO-M1) was obtained from ATCC and maintained in F-12 Kaighn's media (Invitrogen, Carlsbad, CA, 21127) supplemented with 10 % FBS, 100 units/ml penicillin, 100 ug/ml streptomycin and 250 ug/ml geneticin at 37C, 5% CO2 in a humidified atmosphere. Before the assay, aliquots of cells were frozen and stored at -135C. The assay was performed in 1536-well format. Data are reported for both the ratio of the two emission wavelengths, and also for the component 'donor' channel, Em2=620. […] AC50 values were determined from concentration-response data modeled with the standard Hill equation.
IMPase 1536-well assay protocol:
(1) Plate 4 ul/well (2000 cells) of cell suspension from frozen CHO-M1 Cells in white, tissue culture treated 1536-well plates that are cultured at 37C, 5 % CO2 for 16 to 30 hours.
(2) Add 23 nl/well of compound in DMSO solution. The final titration for each compound was between 0.6 nM and 46 uM.
(3) Add 1 ul of carbachol (50 uM in stimulation buffer containing10mM HEPES, 1mM CaCl2, 0.5 mM MgCl2, 4.2 mM KCl, 146 mM NaCl, 5.5 mM glucose, 50mM LiCl, pH 7.4.
(4) Incubation at 37C, 5 % CO2 for 30 min.
(5) Add 1 ul/well of d2-conjugated IP1 (d2-IP1) and 1 ul/well of Eu+ cryptate conjugated anti-IP1 antibody (Eu+-Ab) prepared in the cell lysis buffer, both from the IP-One kit (Cisbio, MA).
(6) Incubate at room temperature for 10 minutes.
(7) Detect the assay plate (Ex = 320, Em1 =665 and Em2 620) in a ViewLux plate reader.
inositol monophosphatase, IMPase, IMPase inhibitor, lithium, bipolar disorder, IP-One, HTRF, qHTS, NIH roadmap, NCGC
Note: In the gene ID and protein GI references for this assay, rat IMPase is referenced instead of hampster as hamster accession numbers were not available.
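Further: plate controls were DMSO basal wells for no effect and reference inhibitor wells for full effect; higher means more IMPase inhibition seen as more IP1 and lower FRET ratio.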

Inositol monophosphatase 1 (Rattus norvegicus), sequence (P97697 whole entry, looked up): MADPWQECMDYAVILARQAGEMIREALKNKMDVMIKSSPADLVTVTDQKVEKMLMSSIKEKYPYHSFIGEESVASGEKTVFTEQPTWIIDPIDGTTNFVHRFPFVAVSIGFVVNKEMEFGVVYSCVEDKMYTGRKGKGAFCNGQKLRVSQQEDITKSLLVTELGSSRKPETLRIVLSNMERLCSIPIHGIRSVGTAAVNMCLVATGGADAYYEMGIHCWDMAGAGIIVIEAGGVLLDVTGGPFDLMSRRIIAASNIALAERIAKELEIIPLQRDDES

Inhibition (IP1 accumulation), inactive:
C/C(CC1CC(C)(C)OC1=O)=N/Nc1nc(-c2ccccc2)cs1 (configuration not stated) 12.5%
Cc1ccc(C)c(N2CCN(C(=O)C3CCC(CNS(=O)(=O)c4cccs4)CC3)CC2)c1 (configuration not stated) 7.32%
CCc1nc2nc(C)cc(Nc3ccc(F)c(Cl)c3)n2n1 7.04%
Cn1c(=O)c2c(nc(SCC(=O)Nc3ccc(F)cc3)n2Cc2ccc(Cl)cc2)n(C)c1=O -2.31%
COc1ccc(NC(=O)C2CCCN(S(=O)(=O)c3c(C)[nH]c(=O)[nH]c3=O)C2)c(OC)c1 (configuration not stated) 2.41%
OCC(CO)(CO)NCc1ccc(-c2ccccc2)cc1 -8.01%
CCCCCCCCC(=O)NCCOc1ccccc1 2.86%
Cc1cc(NC(=O)C2CCC(CNS(=O)(=O)c3ccc(Br)s3)CC2)ccc1Br (configuration not stated) 10.5%
C[n+]1ccccc1C1CCCC/C1=N\Nc1ccc([N+](=O)[O-])cc1[N+](=O)[O-] (configuration not stated) 10.4%
CC1=C(C(=O)OCC2CCCCC2)C(c2c(F)cccc2Cl)CC(=O)N1 (configuration not stated) -0.576%
CCN(C(=O)COC(=O)c1cc(NS(=O)(=O)c2ccc(Cl)c([N+](=O)[O-])c2)ccc1O)C1CCCCC1 1.32%
COC(=O)c1cc(NC(=O)CCS(=O)(=O)c2cc(Br)cc3c2N(C(=O)C2CC2)CC3)cc(C(=O)OC)c1 5.34%
COc1ccccc1CN(C)C(=O)C1(c2ccc(Cl)cc2)CC1 3.44%
COc1ccc(OC)c(NC(=O)C2CCN(S(=O)(=O)c3ccc(C)cc3)CC2)c1 2.44%
COc1cc(/C=N/NC(=O)CCc2n[nH]c(=O)[nH]c2=O)ccc1O -1.58%
CCCCSc1ncnc2c1sc1nc(N3CCOCC3)c3c(c12)CCCC3 -3.4%
Cc1c(Cl)c([N+](=O)[O-])nn1CCCC(=O)NC(C)c1ccccc1 (configuration not stated) -2.01%
Cc1cc(C)cc(OCC(=O)Nc2c(C(=O)c3ccccc3)oc3ccccc23)c1 2.24%
CCN(Cc1ccccc1)Cc1c(O)ccc2c(=O)c(-c3ccc(Cl)cc3Cl)coc12 7.15%
Cn1c(=O)c2c(ncn2CC(=O)Nc2cccc(C(F)(F)F)c2)n(C)c1=O -20%
CSCCC(NC(=O)c1cc([N+](=O)[O-])cc([N+](=O)[O-])c1)c1nc2ccccc2[nH]1 (configuration not stated) -0.726%
CCOc1cc(NC(=S)NCCCOC)c(OCC)cc1NC(=O)c1ccco1 12.9%
O=C(CN1CCc2ccccc21)NC(c1ccccc1)c1ccccc1 -0.223%
CCOC(=O)CC(NC(=O)C1c2ccccc2Oc2ccccc21)c1ccc(C)cc1 (configuration not stated) 4.4%
O=C(COC(=O)CSc1nnc(-c2ccc(Cl)cc2)o1)Nc1cc(Cl)cc(Cl)c1 -3.97%
Cc1ccc(-c2nnc(Nc3ccc(OCC(N)=O)cc3)c3ccccc23)cc1S(=O)(=O)NCC1CCCO1 (configuration not stated) 2.48%
CCOC(=O)c1ccc(-c2ccc(/C=C(\C#N)C(=O)Nc3ccc(OCC)cc3)o2)cc1 -2.33%
Cc1ccc(-n2c(SCC(=O)N3c4ccccc4Sc4ccccc43)nnc2-c2ccncc2)cc1 0.458%
CCn1c2ccccc2c2cc(CN3CCN(Cc4cccc(Cl)c4)CC3)ccc21 -5.33%
O=C(Cc1ccc(Cl)cc1)Nc1ccc2nn(-c3ccc(Cl)cc3)nc2c1 -15.5%
CCNC(=S)N1CCC(c2nc3cc(C)c(C)cc3[nH]2)CC1 6.97%
Cc1cc(Cl)ccc1OCC(=O)N(Cc1ccc(N(C)C)cc1)C1CCS(=O)(=O)C1 (configuration not stated) 17.8%
CCNS(=O)(=O)c1ccc(NC(=O)CSc2nc(-c3ccco3)cc(C(F)(F)F)n2)cc1 -3%
N#C/C(=C\c1cccc(F)c1)c1nc(-c2cc3c(ccc4ccccc43)oc2=O)cs1 -6.22%
Cc1ccc(N2CC(c3nnc(Cc4ccccc4Cl)o3)CC2=O)cc1 (configuration not stated) 0.844%
Cc1ccc(C(=O)Nc2nc(-c3ccccc3)ns2)cc1 -1.28%
Cc1ccc(-n2c3nc(=O)[nH]c(=O)c-3cc3c(Cl)cccc32)cc1 -9.56%
COC(=O)c1c(C)oc2ccc(N(C(=O)Oc3ccccc3)S(=O)(=O)c3ccccc3)cc12 1.56%
CCC(C(=O)OCC(=O)Nc1c(Cl)cc(Cl)cc1Cl)c1ccccc1 (configuration not stated) -0.261%
CCn1c(=O)c(=O)n(CC)c2cc(N3CCCCC3)c(NC(=O)c3ccc(Cl)cc3)cc21 -8.55%
COc1ccc(NC(=O)Cn2c(=O)n(Cc3ccc(C(=O)NCc4ccccc4Cl)cc3)c(=O)c3ccccc32)cc1 -0.241%
CC1=Nc2cc(C(=O)N3CCC(C)CC3)ccc2Sc2ccc(Cl)cc21 17.1%
COCCNC(=O)c1ccc2c(c1)N=C(C)c1cc(C)ccc1S2 10.2%
Cc1cccc(C)c1OCC(=O)NC(Cc1c[nH]c2ccccc12)C(=O)O (configuration not stated) -1.15%
COc1ccc(-c2csc3ncnc(Oc4ccc5c(C)cc(=O)oc5c4)c23)cc1 -7.79%
CC(C)(C)C(=O)NC(NC(=S)Nc1ccc(S(N)(=O)=O)cc1)C(Cl)(Cl)Cl (configuration not stated) 3.28%
CCOC(=O)c1cnc2ccc(F)cc2c1Nc1ccc2c(c1)OCCO2 6.89%
COc1ccc(CNC(=O)CCCn2nc(C)c([N+](=O)[O-])c2C)cc1 -0.911%
Cc1cc[n+](-c2[nH]c(=O)sc2/C=N/NC(=O)c2ccccc2[O-])cc1C 2.47%
COc1ccc(-c2noc(CCC(=O)N(C)c3ccccc3C)n2)cc1 0.521%
CCOC(=O)c1c(C)n(S(=O)(=O)c2ccc(C)cc2C)c2ccc(NS(=O)(=O)c3ccc(C)cc3C)cc12 5.61%
CCC1CCCCN1C(=S)Nc1ccc(SC(F)F)cc1 (configuration not stated) 0.235%
